Only some compounds are listed: those with a hit (about 0.93% of all), similar ones and a draw of the others.
MEP2-GFP yeast – modulators of MEP2-GFP levels in yeast, primary screen, S. cerevisiae, multiplex flow cytometry, MLPCN library; S. cerevisiae MEP2-GFP strain, 3 h; 100% = DMSO control level; GFP response vs DMSO, % at 10 µM; 0.51% of 330,000 active; AID 2016, 2009;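 active means GFP response versus DMSO above a set limit, roughly screen mean plus 3 SD, cut at about 180% in these data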;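 further: median GFP fluorescence of the barcode-gated MEP2-GFP cells per well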
LAP4-GFP MLPCN – modulators of LAP4-GFP expression in yeast, primary screen, S. cerevisiae, multiplex flow cytometry, MLPCN library; 3 h; median GFP as percent of DMSO wells; GFP response vs DMSO, % at 10 µM; 0.34% of 320,000 active;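 active means GFP response vs DMSO above a set limit, about the screen mean plus 3 SD, cut at about 150% in these data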
AGP1-GFP MLPCN – modulators of AGP1-GFP expression in yeast TOR pathway, primary screen, cell-based, multiplex flow cytometry, S. cerevisiae, MLPCN library | 3 h; GFP as percent of DMSO wells | 0.02% of 320,000 active | AID 2066, 2009 | GFP response vs DMSO, % at 10 µM;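 active means GFP response relative to DMSO above a set limit, near screen average plus 3 SD, cut at about 150% in these data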;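 further: median GFP channel fluorescence of the gated AGP1 strain per well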
CIT2 TOR yeast – modulators of CIT2-GFP expression in yeast, primary screen, S. cerevisiae, GFP fusion, multiplex flow cytometry, MLPCN library; 0.065% of 320,000 active; GFP response vs DMSO, % at 10 µM; S. cerevisiae CIT2-GFP strain, 3 h; 100 means same as DMSO wells;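 active means GFP response relative to DMSO above a set limit, near the screen mean plus 3 SD, cut at about 150% in these data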;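 further: ratio of well median GFP fluorescence to mean of DMSO wells on the plate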
RPL19A-GFP yeast – RPL19A-GFP expression modulators in yeast, primary screen, cell-based, S. cerevisiae, multiplex flow cytometry, MLPCN; AID 2025, 2009; percent response vs DMSO, % at 10 µM; S. cerevisiae RPL19A-GFP strain, 3 h; hits give low values; 0.3% of 330,000 active;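 active means percent response vs DMSO below 50%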;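 further: median channel GFP fluorescence of the barcoded RPL19A-GFP strain; lower means less RPL19A-GFP as with rapamycin TOR inhibition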
LAP4 cherry2 – LAP4-GFP expression modulators in yeast, confirmation, cell-based, second cherry pick, flow cytometry; shares compounds with LAP4-GFP MLPCN; GFP response vs DMSO, % at 10 µM; 20% of 590 active; S. cerevisiae LAP4-GFP strain, 3 h;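 active means GFP signal as percent of the solvent control above about 150%, meaning raised reporter expression, limit read from the data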
MEP2 cherry2 – modulators of MEP2-GFP levels in yeast, confirmation, S. cerevisiae, flow cytometry GFP, second cherry picks | shares compounds with LAP4-GFP MLPCN | S. cerevisiae MEP2-GFP strain, 3 h | GFP response vs DMSO, % at 10 µM | 10% of 590 active | AID 2622, 2010;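 active means GFP signal above 150% of the solvent control wells, that is a rise of more than half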;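 further: median channel GFP fluorescence of all gated yeast cells per well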
RPL19A-GFP pick2 – RPL19A-GFP modulators in TOR pathway yeast, confirmation, cell-based, S. cerevisiae, flow cytometry, second cherry pick; S. cerevisiae RPL19A-GFP strain, 3 h; hits give low values; 100% means same as DMSO wells; 3% of 590 active; shares compounds with LAP4-GFP MLPCN; GFP response vs DMSO, % at 10 µM;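 active means under 65% GFP response relative to DMSO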;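 further: median GFP channel fluorescence per well over the all cells gate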
CIT2-GFP pick2 – modulators of CIT2-GFP expression in yeast, confirmation, flow cytometry, second cherry pick, single plex; AID 2624, 2010; S. cerevisiae CIT2-GFP strain, 3 h; DMSO control wells read 100%; 8% of 590 active; shares compounds with LAP4-GFP MLPCN; GFP response vs DMSO, % at 10 µM;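 active means GFP response vs DMSO above about 150%, limit read from the data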;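 further: median green fluorescence per well over all gated yeast cells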
AGP1 GFP CP2 – AGP1-GFP expression modulators, hit retest, confirmation, cell-based, flow cytometry, S. cerevisiae, cherry pick set 2 | shares compounds with LAP4-GFP MLPCN | 590 tested, under 10 active | S. cerevisiae AGP1-GFP strain, 3 h | percent response vs DMSO, % at 10 µM;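 active means over 150 percent of DMSO response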;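 further: median GFP channel fluorescence over all cells without mother daughter split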
s288c autofluor – compound autofluorescence in yeast s288c, dose response, artefact control for yeast TOR pathway GFP screen, s288c strain. shares compounds with LAP4-GFP MLPCN. S. cerevisiae s288c, 520 nm autofluorescence, flow cytometry, 3 h; hits give high values; zero means same as solvent-only cells. fluorescence change (kMESF span) at 33 µM. 610 tested, under 10 active. AID 2757, 2010;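 active means fluorescence span over the dose series, or activity score, above about 33, limit read from the data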
s288c autofl DR – autofluorescence of compounds in yeast s288c, dose response, artefact control for yeast TOR pathway GFP screen, primary hits, KU SAR, s288c parental. shares compounds with LAP4-GFP MLPCN. S. cerevisiae s288c parental, compound autofluorescence, flow cytometry, 3 h. fluorescence change (span) at 33 µM. 110 tested, under 10 active. AID 488829, 2010;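 active means fluorescence change span, or the activity score built from it, above 25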
TORC1 bypass – wild-type yeast growth inhibition sparing TORC1 bypass cells, mechanism study for yeast TOR pathway GFP screen, BY4741 wild type, TORC1 bypass strain; shares compounds with LAP4-GFP MLPCN; S. cerevisiae BY4741 spot growth rating, 48-72 h; hits give low values; 120 tested, under 10 active; growth rating (0-3) at 30 µM; AID 504456, 2011;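 active means growth rating at most 1 for wild type yeast while the TORC1 bypass strain still grows fully, rated 3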
Each line names hits and unclear results; the compound was inactive in the other large screens (follow-up assays come after a bar, where shown).

O=C(COC(=O)c1cc(S(=O)(=O)N2CCOCC2)ccc1F)NCc1ccc2c(c1)OCO2	none
Cc1cc(-c2csc(NC(=O)c3cc4ccccc4o3)n2)c(C)n1C	none
CC(C)C[C@H](N)C(=O)N1CCC(C(=O)N[C@H](C(=O)NCc2ccc(F)cc2)C(C)C)CC1	none
CCN(CC)c1ccc2cc(-c3nc4ccccc4[nH]3)c(=O)oc2c1	MEP2-GFP yeast 200, LAP4-GFP MLPCN 171 | s288c autofluor inactive
Cc1cc(=O)c(C(=O)O)nn1-c1ccccc1C(F)(F)F	none
Cc1ccc(N=Nc2ccc(O)c3ncccc23)cc1	LAP4-GFP MLPCN 157 | LAP4 cherry2 188 | MEP2 cherry2 inactive | RPL19A-GFP pick2 inactive | CIT2-GFP pick2 150 | AGP1 GFP CP2 inactive | s288c autofluor inactive
CCN(CC)c1ccc2cc(-c3nc(-c4ccc(OC)cc4)cs3)c(=O)oc2c1	MEP2-GFP yeast 221, LAP4-GFP MLPCN 160, CIT2 TOR yeast 204 | s288c autofluor inactive
CN1C(=S)SC(C)(C)C1N(O)C(=O)Nc1ccc(Cl)cc1 (stereo unspecified)	none (no result: CIT2 TOR yeast)
CC1(C2CC2)NC(=O)N(CC(=O)NCC(=O)Nc2ccc(F)c(F)c2F)C1=O (stereo unspecified)	none
CCCCn1nc(C(=O)Nc2ccccc2N2CCCC2)c2ccccc2c1=O	none
O=C(Nc1ccc(F)c(S(=O)(=O)N2CCOCC2)c1)C1CCCCC1	none
O=C(OCC(=O)N1CCN(C(=O)c2ccco2)CC1)c1cc(-c2cccc(Br)c2)nc2ccccc12	LAP4-GFP MLPCN 162 | s288c autofluor inactive | s288c autofl DR inactive | TORC1 bypass inactive
Cc1nc2ccc(NC(=O)c3oc4ccc(F)cc4c3C)cc2s1	MEP2-GFP yeast active, LAP4-GFP MLPCN 884, AGP1-GFP MLPCN 266, CIT2 TOR yeast active | LAP4 cherry2 inactive | MEP2 cherry2 inactive | RPL19A-GFP pick2 inactive | CIT2-GFP pick2 inactive | AGP1 GFP CP2 inactive | s288c autofluor inactive
Cc1ccc(SCC(=O)NNC(=O)CCS(=O)(=O)c2ccc(C)cc2)cc1	LAP4-GFP MLPCN 219.4 | LAP4 cherry2 inactive | MEP2 cherry2 inactive | RPL19A-GFP pick2 inactive | CIT2-GFP pick2 inactive | AGP1 GFP CP2 inactive
COc1ccc(C2=CC3=C(Br)C(=O)C(C)(OC(=O)c4cccs4)C(=O)C3=CO2)cc1 (stereo unspecified)	CIT2 TOR yeast inconclusive
CC(Oc1ccccc1)C(=O)Nc1nc(-c2ccncc2)cs1 (stereo unspecified)	none
Clc1cccc(-c2ccc(C3Nc4cccc5cccc(c45)N3)o2)c1	none
Cc1ccc(NC(=O)ON=C2CCCC2)cc1	CIT2 TOR yeast 219 | s288c autofluor inactive
O=C(NCC(=O)N1CCN(c2ccccc2O)CC1)C1CCCCC1	none
CC1CC(C)CN(C(=O)C(C)N2CCN(S(=O)(=O)c3cccs3)CC2)C1 (stereo unspecified)	none
CC(C)C(=O)Nc1cccc(C(=O)Nc2cc([N+](=O)[O-])ccc2Cl)c1	none
CCCS(=O)(=O)N1CCCC(C(=O)Oc2ccc(Cl)cc2)C1 (stereo unspecified)	none
COc1ccccc1-c1nnc(SCCN2CCOCC2)n1-c1ccc(C)cc1	MEP2-GFP yeast 196 | LAP4 cherry2 inactive | MEP2 cherry2 inactive | RPL19A-GFP pick2 inactive | CIT2-GFP pick2 inactive | AGP1 GFP CP2 inactive
CN1C(=O)c2ccc(C(=O)NCc3ccccn3)cc2C1=O	none
O=C1c2ccccc2C(=O)N1OS(=O)(=O)c1ccc(F)cc1	LAP4-GFP MLPCN 157 | s288c autofluor inactive
CC1(C)CC(=O)C2=C(C1)NC(=O)NC2c1ccccc1 (stereo unspecified)	none
CCc1cccc2sc(N3CCN(C(=O)c4ccc([N+](=O)[O-])o4)CC3)nc12	RPL19A-GFP yeast 32 | s288c autofluor inactive
Cc1ccc(S(=O)(=O)ON2C(=O)c3ccccc3C2=O)c(C)c1	none | LAP4 cherry2 inactive | MEP2 cherry2 168 | RPL19A-GFP pick2 inactive | CIT2-GFP pick2 inactive | AGP1 GFP CP2 inactive | s288c autofluor inactive
Cc1c2ccccc2nc2c(F)c(N(C)C)c(F)c(F)c12	none
CC(=O)c1c(C)[nH]c(C(=O)COC(=O)c2ccc(C)s2)c1C	LAP4-GFP MLPCN 153 | LAP4 cherry2 inactive | MEP2 cherry2 inactive | RPL19A-GFP pick2 inactive | CIT2-GFP pick2 inactive | AGP1 GFP CP2 inactive
O=C(Nc1ccccc1)ON=C1CCCC1	none | LAP4 cherry2 inactive | MEP2 cherry2 inactive | RPL19A-GFP pick2 inactive | CIT2-GFP pick2 inactive | AGP1 GFP CP2 inactive | s288c autofluor inactive
O=[N+]([O-])c1cnc(Sc2ccncn2)s1	LAP4-GFP MLPCN 262 | s288c autofluor inactive

Assay outcomes as filed in PubChem BioAssay.
